From PubChem BioAssay
Shown are actives, neighbours in structure and some others; about 4.1% of the full set was active somewhere.
UGM FP inh = M. tuberculosis UGM enzyme inhibitors, primary screen, biochemical, fluorescence polarization, single point. UDP-galactopyranose mutase (Mycobacterium tuberculosis (strain ATCC 25618 / H37Rv)), …. purified UGM, fluorescence polarization probe displacement. inhibition, % at 10 µM. actives 0.06% (n = 320,000). AID 504406, 2011; in the data active = inhibition above about 10%, passing the limit was not always enough
Vc quorum ag = inducers of Vibrio cholerae quorum light production without autoinducers, primary screen, BH1578 luxS cqsA deficient, single point; V. cholerae BH1578 lux reporter, luminescence, 6 h; actives 0.16% (n = 350,000); activation, % at 18.7 µM; in the data active = activation mostly above about 9.7%, no sharp cut-off
GDH-TPI counter-1 = GDH-TPI coupling enzyme inhibitors, primary screen, artefact control for M. tuberculosis FBA inhibitor project, biochemical, absorbance, full deck. GDH-TPI coupled enzyme counterscreen, NADH absorbance. inhibition, % at 4.8 µM. actives 1.2% (n = 360,000). AID 588335, 2011; in the data active = inhibition above about 30%;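 also: 0% = DMSO wells and 100% = wells lacking the enzyme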
RecA intein inh = Mtb RecA intein splicing inhibitors, primary screen, biochemical, fluorescence, HTS; Protein RecA (Mycobacterium tuberculosis (strain ATCC 25618 / H37Rv)), P9WHJ3; cell-free RecA intein splicing; inhibition, % (concentration not given with the values); actives 0.75% (n = 290,000); AID 2221, 2009; in the data active = inhibition above about 30%;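 also: 0% = vehicle wells and 100% = reference inhibitor control wells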
Mtb FBA inh = Mtb FBA enzyme inhibitors, primary screen, biochemical, fluorescence, strain H37Rv; Fructose-bisphosphate aldolase (Mycobacterium tuberculosis (strain ATCC 25618 / H37Rv)), …; purified M. tuberculosis FBA, fluorescence read-out; inhibition, % at 1 µM; actives 2.3% (n = 360,000); AID 588726, 2011;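 also: 0% = vehicle and 100% = reference inhibitor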
Rv3671c inh = Rv3671c serine protease inhibitors, primary screen, biochemical, fluorescence polarization, M. tuberculosis H37Rv; AID 2606, 2010; actives 0.048% (n = 320,000); P9WHR9; inhibition, % at 5.96 µM; in the data active = inhibition above about 38%;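 also: extracellular domain of Rv3671c used as enzyme; 0% = enzyme with DMSO and 100% = no enzyme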
Target sequence (P9WHR9 whole entry, looked up, the tested form may be a part): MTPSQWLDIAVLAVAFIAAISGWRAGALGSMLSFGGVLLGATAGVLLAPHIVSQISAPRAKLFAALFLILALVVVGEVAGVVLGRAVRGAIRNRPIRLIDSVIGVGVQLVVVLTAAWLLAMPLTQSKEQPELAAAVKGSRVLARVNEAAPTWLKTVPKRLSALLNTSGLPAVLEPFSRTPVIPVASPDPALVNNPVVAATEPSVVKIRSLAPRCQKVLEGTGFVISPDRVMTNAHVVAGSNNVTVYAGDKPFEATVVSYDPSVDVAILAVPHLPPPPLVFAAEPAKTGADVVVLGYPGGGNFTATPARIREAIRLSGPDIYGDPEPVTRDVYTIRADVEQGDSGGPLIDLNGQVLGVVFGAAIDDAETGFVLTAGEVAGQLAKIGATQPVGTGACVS
Mtb FBA inh conf = M. tuberculosis aldolase blockers, biochemical, fluorescence, strain H37Rv, confirmation | shares compounds with Mtb FBA inh | purified M. tuberculosis FBA, fluorescence read-out | inhibition, % at 1 µM | actives 78% (n = 5,600);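 also: 0% = vehicle wells and 100% = reference inhibitor wells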
GDH-TPI counter-2 = GDH-TPI coupling enzyme inhibitors, artefact control for M. tuberculosis FBA inhibitor project, biochemical, fluorescence, high throughput; shares compounds with Mtb FBA inh; inhibition, % at 1 µM; GDH-TPI coupled enzyme counterscreen; actives 81% (n = 5,600); in the data active = inhibition above about 10%
Starred values were filed as active, the others as inactive; i = inactive; . = no result shown; + = active, no number. Rule as the data show it, unless noted: active = inhibition above about 27%; inactive = the rest.

SMILES	UGM FP inh	Vc quorum ag	GDH-TPI counter-1	RecA intein inh	Mtb FBA inh	Rv3671c inh	Mtb FBA inh conf	GDH-TPI counter-2
COc1ccc(C(CNC(=O)c2cccc(S(=O)(=O)NCc3ccccc3)c2)N(C)C)cc1 (stereo unspecified)	-4.1	-3.6	-2.0	-1.2	0.7	-6.2	.	.
COC(CN(C(=O)CCl)C(C(=O)NC1CCCCC1)c1ccccc1C)OC (stereo unspecified)	-3.2	-5.9	1.8	24.6	-2.6	-1.0	.	.
CC1=C(C(=O)NC2CCCc3c2cnn3-c2cc(F)cc(F)c2)OCCO1 (stereo unspecified)	2.2	-0.3	1.3	0.8	1.7	-3.9	.	.
Cc1ccc(OCCNC(=O)c2ccccc2N)cc1	3.5	9.7	2.0	1.5	49.0*	-4.1	+	190.9*
COc1cc(C(=O)NCCC(=O)N2CCC3(CC2)NCCc2[nH]cnc23)cc(OC)c1OC	0.6	i	-0.9	0.3	6.0	-8.6	.	.
CCN1CCN(CCCNC(=O)c2ccc3c(c2)N(Cc2ccc(C)cc2)CCS3)CC1	-1.7	-0.9	8.6	-10.4	76.2*	4.7	131.4*	102.5*
CCCCn1c2nc3ccccc3nc2c2c(=N)oc(C)nc21	.	1.4	1.7	.	31.0*	.	35.2*	25.5*
COc1ccc2oc(C(=O)OC(C)C(=O)N3CCC(C)CC3)c(C)c2c1 (stereo unspecified)	-2.4	-2.5	10.4	.	44.1*	5.8	+	+
CC(=O)N(CC(=O)Nc1nn(-c2ccccc2)nc1C(N)=O)Cc1ccccc1	-2.6	-0.7	1.8	-1.0	42.6*	-0.3	1.3	-2.9
Cc1nc2cc(-c3ccccc3)[nH]n2c(=O)c1C	-0.8	-0.5	5.7	-2.1	33.4*	-0.2	95.0*	62.3*
Cc1ccc2nc3c(cc(C(=O)NC4CCCCC4)c(=N)n3C3CCCCC3)c(=O)n2c1	-0.3	i	-4.0	i	71.0*	0.1	121.3*	84.8*
C/C=C1\NC(=O)[C@H](CC(N)=O)N(C)C(=O)C([C@@H](C)O)NC(=O)C(CCCc2ccc(OC)cc2)NC(=O)[C@H](C(C)C)NC(=O)/C(=C\C)NC(=O)[C@H](O)[C@@H](C[C@@H](O)CCCCCCC)NC(=O)[C@H](C)NC(=O)CN(C)C(=O)[C@H](CCC(N)=O)NC1=O (stereo partly specified)	.	i	0.0	.	-1.9	.	.	.
Cc1ccc2nc(-c3ccc(S(=O)(=O)N4CCCCC4)cc3)cn2c1	0.3	-0.2	0.3	1.1	52.9*	11.1	45.2*	39.1*
C[C@H](O)[C@@H]1C(=O)N2CCc3c([nH]c4ccccc34)[C@@H]2C[C@@H]1N(C)C(=O)Nc1ccccc1	.	-0.2	-4.3	.	27.6*	.	52.1*	41.5*
CN1C(C(=O)Nc2ncccn2)=C(O)c2ccccc2S1(=O)=O	0.2	-0.3	21.4	-0.7	4.9	.	.	.
CC(=O)Nc1cc(-c2ccccc2Cl)cn2c(-c3ccc(S(C)(=O)=O)cc3)cnc12	.	i	11.6	.	41.5*	.	+	182.6*
Cc1ccc(S(=O)(=O)NCC(=O)NCC2CCCCC2)cc1C	-0.4	i	-6.0	.	-6.9	-12.3	.	.
O=C(Nc1ccccc1)/C(=C/c1ccc([N+](=O)[O-])cc1)NC(=O)c1ccco1	6.1	-0.3	21.0	1.0	-3.8	-18.6	.	.
Cc1coc2c1c(C)cc1oc(=O)c(CC(=O)N[C@@H](CC(C)C)C(=O)O)c(C)c12	0.3	-0.3	19.3	-1.8	79.0*	-4.4	177.0*	141.2*
COc1cc2cncc(Cc3ccccc3)c2cc1O	.	-7.7	15.3	.	58.0*	.	85.1*	78.3*
CNC(=S)N/N=C/c1ccc(-c2ccc(C(=O)O)cc2)o1	0.5	-0.7	53.1*	-3.7	40.7*	7.0	+	+
O=C(/C=C/[C@H]1O[C@@H](n2cnc3c(NC(=O)c4ccccc4)ncnc32)[C@H](O)[C@@H]1O)NC1CCCCC1	.	.	.	.	4.8	.	.	.
Cc1ccc(C)c(S(=O)(=O)NC2CCSC2=O)c1 (stereo unspecified)	.	-4.8	-4.1	.	-1.3	.	.	.
CC(Oc1ccccc1)C(=O)N1CCN(c2ccc(N3CCOCC3)nn2)CC1 (stereo unspecified)	-1.5	-0.4	-7.4	-7.9	29.7*	0.5	1.3	0.4
CC(=O)c1sc(NC(=O)c2ccc(COc3ccccc3Cl)o2)nc1C	-2.1	i	2.6	1.0	-1.8	-7.9	.	.
SMILES	UGM FP inh	Vc quorum ag	GDH-TPI counter-1	RecA intein inh	Mtb FBA inh	Rv3671c inh	Mtb FBA inh conf	GDH-TPI counter-2
C#CCOc1ccc(C2C3=C(CCCC3=O)N(CC(=O)O)C3=C2C(=O)CCC3)cc1Br	-0.3	i	2.9	-451.0	90.7*	-3.7	153.3*	130.7*
Cc1ccc2nc(Cl)cc(=O)n2c1	.	i	26.1	.	44.5*	.	130.3*	87.9*
C/C(=N\NC(=O)Cc1cccn1C)c1ccc([N+](=O)[O-])cc1	0.9	1.2	14.8	-1.4	1.4	0.9	.	.
CCCN1C(=O)c2ccccc2NC1c1ccc(Br)cc1 (stereo unspecified)	1.1	1.1	13.3	4.1	68.4*	3.9	68.0*	59.5*
COc1ccc(CC(=O)Nc2ccc(-c3cn4ccc(C)cc4n3)cc2)cc1	0.0	3.2	5.1	-0.9	58.5*	-22.1	167.9*	143.3*
CN(C)CCCNc1nc2sc3c(c2c(=O)n1CCc1ccccc1)CCCCC3	1.7	-0.3	15.3	0.2	1.5	5.0	.	.
COc1ccccc1CC(=O)N1CCOCC1	-0.5	-0.4	4.9	-1.8	14.5	5.8	.	.
CCCCN(C)CCNC(=O)c1cc2c(-c3cccc(OC)c3)nn(C)c2s1	-2.7	-0.5	20.0	1.7	41.5*	-8.1	46.5*	27.4*
C[C@H](O)[C@@H]1C(=O)N2CCc3ccc(N4CCN(C)CC4)cc3[C@@H]2C[C@@H]1N(C)C(=O)c1ccco1	.	i	4.1	.	0.0	.	.	.
C=CCOc1c(Br)cc(C2C3=C(CCCC3=O)N(C)C3=C2C(=O)CCC3)cc1OCC	1.7	3.3	14.1	-125.3	58.4*	-16.8	57.7*	41.0*
Cc1cccc(Nc2nc(C)cc(C)c2C#N)c1	0.0	-0.4	8.6	2.1	0.5	2.5	.	.
CCN1CCCC1CNC(=O)c1cc2ccc(OC)cc2[nH]1 (stereo unspecified)	-0.3	-0.6	14.0	-2.0	7.4	.	.	.
COc1ccc(-c2nc3cnccn3c2NCc2ccccc2)cc1SC1CCCCC1	-1.7	-0.4	-7.7	-121.1	20.2	-3.5	.	.
Cn1c(=O)c2cc(NC(=O)Cc3cccnc3)ccc2n1-c1ccc2ccccc2c1	.	i	8.4	.	3.1	.	.	.
CC(=O)Oc1ccc(N(C(C)=O)S(=O)(=O)c2ccc3ccccc3c2)cc1	-1.6	i	0.7	3.8	1.0	1.9	.	.
CC[C@]12c3[nH]c4cc(CCC(=O)N(C)C)ccc4c3CCN1C(=O)[C@@H](CC(=O)NCc1cccc(C(F)(F)F)c1)C[C@@H]2C(=O)N1CCN(C(=O)c2ccco2)CC1	.	-0.7	6.2	.	4.0	.	.	.
c1ccc(-c2noc(-c3cccc4ccccc34)n2)nc1	4.3	-1.0	-3.9	-0.6	45.5*	-11.3	+	+
